Source: PubChem BioAssay AID1159580 (chemical genetic matrix, 2015)
Screen size: about 5,500 compounds; about 2,000 (36%) were called active. Inconclusive results (about 18%) are left out. No stated cut-off is given here; in the data, active means normalized growth mostly below about 0.91 (no sharp cut-off); inconclusive means no clear call, values can overlap the other calls; inactive means mostly above about 0.92. Some of the results follow.

Test: chemical genetic growth profiling, strain panel (AID 1159580);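 further: tested at 20 µM; growth read once vehicle control cultures reached saturation at 30 °C; 1 = growth at the plate median or of vehicle wells; lower values mean less growth of the strain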
Settings: S. cerevisiae deletion strains, growth OD

Measured: normalized growth

OCCN1CCN(CC/C=C2/c3ccccc3Sc3ccc(C(F)(F)F)cc32)CC1
active: locus YPL055C, strain LGE1, active compounds read low 0.87
inactive: locus YAL040C, strain CLN3, active compounds read low 1.04 | locus YCL061C, strain MRC1 (second series), active compounds read low 0.973 | locus YDR363W, strain ESC2, active compounds read low 0.923 | locus YER002W, strain NOP16, active compounds read low 1.01 | locus YGR078C, strain PAC10, active compounds read low 0.975 | locus YJR075W, strain HOC1, active compounds read low 0.942 | locus YNL128W, strain TEP1, active compounds read low 1.02 | locus YNL175C, strain NOP13, active compounds read low 1.07 | locus YNL197C, strain WHI3, active compounds read low 1.02 | locus YNL224C, strain SQS1, active compounds read low 1.05 | locus YNL322C, strain KRE1, active compounds read low 0.974 | locus YOR083W, strain WHI5 (second series), active compounds read low 0.887
